An excerpt weighted towards active compounds, which were near 9% of everything screened.
Luc counter: Counterscreen for Luciferase (Kinase-Glo TM) Inhibition | Potency, µM (top dose mostly 38.3 µM), for the others: at the top dose activity change, negative = inhibition, actives largely listed as inhibitors | Kinase-Glo luciferase, ATP luminescence, 8 min | Luciferin 4-monooxygenase (Photuris pensylvanica), Q27757 | AID 1379, 2008 | 200,000 tested, 0.28% active; further: on the % scale 0 is the no-effect control and ±100 the full control effect; nearly all actives have a fitted effect of over 60% in size
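Compounds were added to a substrate mix at pH 7.2 (50 mM imidazole, 10 uM ATP, within the enzyme's linear range), followed by Kinase-Glo detection reagent; luminescence was measured after 8 minutes at ambient temperature.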
LMNA splice mod: qHTS Assay for Modulators of Lamin A Splicing | Potency, µM (doses to about 46.1 µM), for inactives: at the top dose ratio change, negative = inhibition, hits mostly inhibitors | 200,000 tested, 0.01% active | HeLa LMNA splicing GFP/RFP minigene ratio, 48 h; active means well fitted inhibition curve with a large enough effect in the signal ratio, with a control signal flat, not every such curve was filed as active; inconclusive means small, poorly fitted or top-dose-only effect, or effect the other way, or a change in a side signal; the % refers to the signal ratio; further: on the % scale 0 is the no-effect control and ±100 the full control effect
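Read-out is the ratio of GFP to DsRed2 object intensity, acquired by 488 nm laser-scanning cytometry on HeLa lamin A-EGFP minigene reporter cells. Compound incubation 48 hrs at 37 °C in Opti-MEM with 2% FBS; DMSO 0.5% final.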
ALDH1A1 block: qHTS Assay for Inhibitors of Aldehyde Dehydrogenase 1 (ALDH1A1); Aldehyde dehydrogenase 1A1 (Homo sapiens), P00352; Purified ALDH1A1, NADH fluorescence, propionaldehyde substrate; Potency, µM (series often up to 75.3 µM), inactives show at the top dose activity, negative = inhibition, hits mostly inhibitors; 220,000 tested, 7.3% active; AID 1030, 2008; active means well fitted inhibition curve with a large enough effect, not every such curve was filed as active; inconclusive means small, poorly fitted or top-dose-only effect, or another doubt; inactive means no such curve, though single readings can be large or run the other way;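 further: plate controls were no enzyme wells and a reference inhibitor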
HttQ103 aggreg: qHTS Multiplex Assay to Identify Dual Action Probes in a Cell Model of Huntington: Aggregate Formation (GFP); PC12 HttQ103-GFP aggregates, Acumen cytometry, 40 h; Potency, µM (highest dose often 46.1 µM), without a hit: at the highest dose activity change, negative = inhibition, hits mostly inhibitors; 220,000 tested, 1.1% active; AID 1688, 2009; further: on the % scale 0 is the no-effect control and ±100 the full control effect; nearly all actives have a fitted effect of over 60% in size
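Compounds (qHTS titration) were added to PC12 cells expressing an ecdysone-driven HTT exon 1 Q103–GFP fusion after induction with 100 nM tebufenozide. Aggregate formation was measured as GFP objects in cell lysates.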
HPGD block: qHTS Assay for Inhibitors of HPGD (15-Hydroxyprostaglandin Dehydrogenase). 15-hydroxyprostaglandin dehydrogenase [NAD(+)] (Homo sapiens), P15428. purified HPGD, NADH fluorescence kinetic, PGE2 substrate. Potency, µM, for the others: at the top dose activity change, negative = inhibition, hits mostly inhibitors. 150,000 tested, 4.3% active. AID 894, 2007; active means well fitted inhibition curve with a large enough effect, not every such curve was filed as active; inconclusive means small, poorly fitted or top-dose-only effect, or another doubt; inactive means no such curve, though single readings can be large or run the other way; further: on the % scale 0 is the no-effect control and ±100 the full control effect
Target sequence (P15428 whole entry, looked up): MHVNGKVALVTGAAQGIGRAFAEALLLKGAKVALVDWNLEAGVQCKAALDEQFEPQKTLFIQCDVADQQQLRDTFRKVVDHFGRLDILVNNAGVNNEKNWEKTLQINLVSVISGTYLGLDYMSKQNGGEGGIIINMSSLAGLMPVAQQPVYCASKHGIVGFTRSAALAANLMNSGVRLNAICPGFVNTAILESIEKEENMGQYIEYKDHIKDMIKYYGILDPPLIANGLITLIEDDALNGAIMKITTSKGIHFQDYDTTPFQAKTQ
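NADH formation kinetics: reaction with 30 uM PGE2 and 1 mM NAD+ (final), 20 nM enzyme, Tris-HCl pH 8 with Tween 20, after 15 min compound preincubation at room temperature. Fluorescence change, last versus first of five reads.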
HTT ATP protect: qHTS Multiplex Assay to Identify Dual Action Probes in a Cell Model of Huntington: Cytoprotection (ATP); PC12 HTT-Q103 induced, cytoprotection, ATP luminescence, 40 h; Potency, µM (top dose mostly 56.4 µM), for inactives: cytoprotection (ATP increase), most hits filed as activators; 230,000 tested, 0.14% active; further: % of control where 0% means no effect; nearly all actives have a fitted effect of over 45% in size
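Readout: ATPlite luminescence (ATP level). Model: stable PC12, inducible Htt exon1 Q103-GFP. Inducer: tebufenozide, 100 nM final. Compounds: dose series. No G418 in medium.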
Active calls of the source: *; [ ] = dose if it differs, or a comment. Unless noted, the call rests on the fitted dose curve; in most records, active means well fitted curve in the direction sought with a large enough effect; inconclusive means small, poorly fitted or top-dose-only effect, or another doubt; inactive means no such curve, though single readings can be large; an effect the other way counts as inactive or inconclusive. Potency means the concentration at half of the fitted maximal effect.

Screening CCN(CC)c1ccc(NC(=O)c2cccc(OC)c2)c(C)c1 returned Luc counter 4%, LMNA splice mod inconclusive, ALDH1A1 block -9%, HttQ103 aggreg inconclusive, HPGD block -6% and HTT ATP protect -24%.
For CC(C)Oc1ccc(C(=O)NC2=NCCS2)cc1 the results were Luc counter -5%, LMNA splice mod inconclusive, ALDH1A1 block 20µM*, HttQ103 aggreg -11% and HTT ATP protect -221%.
`Cn1cnnc1SCC(=O)Nc1ccc2nc(SCc3cccc4ccccc34)sc2c1` gave Luc counter -5%, LMNA splice mod inconclusive, ALDH1A1 block 14µM*, HttQ103 aggreg inconclusive, HPGD block -17% and HTT ATP protect 14%[10 µM].
`CCN1CCCc2cc(CN(CCN3CCOCC3)C(=S)Nc3ccc(OC)c(Cl)c3)ccc21` gave Luc counter 3%, ALDH1A1 block 18µM* and HttQ103 aggreg 8%.
For COc1ccc(/C=N/NC(=O)c2ccn[nH]2)cc1COc1ccc([N+](=O)[O-])c(C)c1 the results were ALDH1A1 block inconclusive, HttQ103 aggreg -13%[9.22 µM] and HTT ATP protect -13%[10 µM].
`COc1cc(/C=N/NC(N)=S)ccc1OCC(=O)N1CCOCC1` gave Luc counter 3%, LMNA splice mod inconclusive, ALDH1A1 block 7%, HttQ103 aggreg 1%, HPGD block -5% and HTT ATP protect 10%[10 µM].
O=C(O)CC1S/C(=N\N=C2CCCCCCC2)N(c2ccccc2)C1=O (centres undefined) was read as Luc counter 5%, LMNA splice mod inconclusive, ALDH1A1 block 9%, HttQ103 aggreg 23% and HTT ATP protect -1%.
`COc1ccccc1NS(=O)(=O)c1cc(NC(=O)c2sccc2C)ccc1N1CCOCC1` gave HttQ103 aggreg 26%[9.22 µM] and HTT ATP protect 18%[10 µM].
CC(=O)Nc1nc(=S)ss1 was read as Luc counter 2%, LMNA splice mod 7%, ALDH1A1 block 3.2µM*, HttQ103 aggreg -5%, HPGD block 25µM* and HTT ATP protect 13%[10 µM].
Screening CCN(CC)S(=O)(=O)c1ccc2oc(C(=O)N3CCOCC3)c(C)c2c1 returned Luc counter -2%, LMNA splice mod 13%, ALDH1A1 block 6%, HttQ103 aggreg 16%, HPGD block inconclusive and HTT ATP protect 21%.
CC(=O)N1C2(C=CC1(C)C(=O)NCc1ccccn1)CCCCC2 (centres undefined) was read as Luc counter -5%, ALDH1A1 block inconclusive, HPGD block -9% and HTT ATP protect -60%.
For COCCNC(=O)c1cc(-c2cccc(OC)c2)on1 the results were Luc counter -8%, LMNA splice mod 2%, ALDH1A1 block 8%, HttQ103 aggreg -12%, HPGD block 25µM* and HTT ATP protect -27%.
Cc1ccc(NCc2nnc(SCC(=O)Nc3cccc(O)c3)n2CC2CCCO2)c(C)c1 (centres undefined) was read as Luc counter -1%, LMNA splice mod 7%, ALDH1A1 block 4µM*, HttQ103 aggreg 14%, HPGD block -8% and HTT ATP protect -14%.
Screening COc1ccc2ccccc2c1C(=O)/C=C\c1ccoc1 returned Luc counter -6%, LMNA splice mod inconclusive, ALDH1A1 block 20µM*, HttQ103 aggreg inconclusive and HPGD block inconclusive.
`COc1ccc(OC)c(N(CC(=O)Nc2ccccc2C(=O)NCc2ccco2)S(C)(=O)=O)c1` gave Luc counter -1%, LMNA splice mod -4%, ALDH1A1 block inconclusive, HttQ103 aggreg 18%, HPGD block -13% and HTT ATP protect -4%.

Compound activity as filed in PubChem BioAssay.
